Source: PubChem BioAssay (several laboratories)
Exocytosis inh: LAMP-1 surface exposure blockers, TALL-104 cells – cell-based, flow cytometry, MLPCN library, primary screen. actives 0.66% (n = 360,000). inhibition, % at 10 µM. TALL-104 LAMP-1 surface exposure; cells stimulated with thapsigargin and PMA;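 active means inhibition above about 55%, limit read from the data; inconclusive means no clear call, values can overlap the other calls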
rCAG binder-1: binders of r(CAG) RNA repeats, primary screen, biochemical, fluorescence; inhibition, % at 3 µM; actives 1.3% (n = 370,000); r(CAG) RNA repeat, TO-PRO-1 dye displacement fluorescence;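 active means inhibition above the plate cutoff, the mean of all test compounds on that plate plus 3 SD, cut at about 35% in these data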;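 further: 0% = DMSO alone and 100% = 100 µM mitoxantrone as full dye displacement; higher means more dye released from RNA so lower well fluorescence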
PG9 Ab binder: binders of HIV-1 gp120 antibody PG9, primary screen, biochemical, TR-FRET. HIV-1 gp120 / PG9 antibody interaction. TR-FRET gp120-PG9 antibody binding. inhibition, % at 6.7 µM. actives 0.43% (n = 360,000). AID 624416, 2012; in the data active means inhibition above about 8.5%
ABCB6 inh MLPCN: ABCB6 transporter inhibitors, primary screen, K562-ABCB6 cells, flow cytometry, MLPCN library | fluorescence ratio to DMSO, % at 10 µM | actives 0.19% (n = 360,000) | K562-ABCB6 porphyrin accumulation, 1 h; stronger effect = lower value;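 active means fluorescence ratio to DMSO below 75%, the collection mean minus 3 SD; inconclusive means too few cells collected in the well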;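 further: signal is porphyrin accumulated inside mitochondria; 100% equals median channel fluorescence of DMSO control wells; lower ratio means ABCB6 inhibition with less porphyrin fluorescence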
Target sequence (Q9NP58 whole entry, looked up): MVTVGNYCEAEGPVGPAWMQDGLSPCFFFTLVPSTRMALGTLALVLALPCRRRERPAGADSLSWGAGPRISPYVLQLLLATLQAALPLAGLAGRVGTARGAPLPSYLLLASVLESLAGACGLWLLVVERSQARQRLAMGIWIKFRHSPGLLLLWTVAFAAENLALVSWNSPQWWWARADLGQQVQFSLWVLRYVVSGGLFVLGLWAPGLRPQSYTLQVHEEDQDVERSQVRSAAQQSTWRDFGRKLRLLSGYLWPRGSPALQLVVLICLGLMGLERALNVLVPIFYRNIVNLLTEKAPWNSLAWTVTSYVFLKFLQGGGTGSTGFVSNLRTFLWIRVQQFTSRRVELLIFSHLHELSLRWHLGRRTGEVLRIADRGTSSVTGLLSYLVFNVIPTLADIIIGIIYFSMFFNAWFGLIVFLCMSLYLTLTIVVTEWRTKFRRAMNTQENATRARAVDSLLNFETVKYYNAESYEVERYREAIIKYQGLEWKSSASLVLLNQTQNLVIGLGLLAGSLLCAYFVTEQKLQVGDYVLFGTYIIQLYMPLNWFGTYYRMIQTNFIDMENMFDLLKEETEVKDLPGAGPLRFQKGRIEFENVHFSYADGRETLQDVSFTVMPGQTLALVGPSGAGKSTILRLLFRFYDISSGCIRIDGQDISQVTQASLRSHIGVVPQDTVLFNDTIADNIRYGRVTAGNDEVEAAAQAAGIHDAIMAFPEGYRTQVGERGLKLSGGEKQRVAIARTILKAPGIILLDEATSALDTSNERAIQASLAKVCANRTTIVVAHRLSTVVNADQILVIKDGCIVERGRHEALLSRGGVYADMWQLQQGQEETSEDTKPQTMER
rCAG bind conf: small molecules binding CAG repeat RNA – biochemical, fluorescence, confirmation | actives 70% (n = 4,300) | r(CAG) RNA repeat, TO-PRO-1 dye displacement fluorescence | inhibition, % at 3 µM | shares compounds with rCAG binder-1;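 active means inhibition above a per-plate cutoff, the mean inhibition of sample wells plus 3 SD, cut at about 35% in these data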;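 further: loss of TO-PRO-1 fluorescence as compound displaces dye from 1x1 AA loop RNA; 0% = DMSO only wells and 100% = 100 µM mitoxantrone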
dCAG dye counter: displacement of TO-PRO-1 from CAG DNA duplex, counter-screen for rCAG RNA repeat binder project, biochemical, fluorescence, TO-PRO-1 dye, d(CAG) DNA oligo; AID 652068, 2013; actives 94% (n = 4,300); inhibition, % at 3 µM; shares compounds with rCAG binder-1; d(CAG) DNA oligo TO-PRO-1 dye displacement;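 active means inhibition above its plate's cutoff, the mean test-well inhibition plus 3 SD, cut at about 4.8% in these data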;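 further: 0% = DNA dye mix with DMSO and 100% = 100 µM mitoxantrone; hits displace the dye from DNA and so lower well fluorescence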
DNA CAG DR: inhibitors of DNA CAG/GTC TO-PRO-1 complex, dose response, counter-screen for rCAG RNA repeat binder project, biochemical, fluorescence, TO-PRO-1 dye. shares compounds with rCAG binder-1. DNA CAG/GTC duplex TO-PRO-1 dye displacement fluorescence. IC50, µM. actives 20% (n = 250). AID 686960, 2013; in the data active means IC50 below about 10 µM
dCAG TOPRO ctr: TO-PRO-1 dye complex inhibitors on d(CAG) DNA, dose response, counter-screen, biochemical, fluorescence, late stage | shares compounds with rCAG binder-1 | d(CAG) DNA duplex TO-PRO-1 dye displacement | IC50, µM | actives 80% (n = 30) | AID 720649, 2013
rCAG binder-2: molecules binding r(CAG) RNA repeats, late stage dose response, late-stage follow-up, biochemical, fluorescence, dose response, powder samples. r(CAG) RNA TO-PRO-1 dye displacement. shares compounds with rCAG binder-1. actives 100% (n = 30). IC50, µM
* hit, by the source's call; i = inactive; ? = inconclusive; nt = not tested or not shown. Most compounds without a hit are left out; they make up all but 2.5% or so of the library. Unless noted, how the calls were made is not given here.

SMILES | Exocytosis inh | rCAG binder-1 | PG9 Ab binder | ABCB6 inh MLPCN | rCAG bind conf | dCAG dye counter | others
CCC1(CC)Cc2ccccc2-c2nc(NN)[nH]c(=O)c21 | -5 | 5 | 0 | 96 | nt | nt
CCCc1c(-c2cccc(Br)c2)ncn1CCc1ccccc1OC | nt | 2 | 0 | nt | nt | nt
O=C1/C(=C/c2ccccc2Cl)SC(=S)N1CCCC(=O)N(CCO)c1ccccc1 | 3 | 1 | -2 | 99 | nt | nt
COc1cc(C2C(C#N)=C(N)N(c3ccc(F)cc3)C3=C2S(=O)(=O)CC3)ccc1O (stereo unspecified) | -3 | 38* | -6 | 143 | 15 | 9.0*
COc1cc(C(=O)OCC(=O)NC2CCCCCC2)ccc1OCC(C)C | -4 | -2 | 0 | 91 | nt | nt
O=S(=O)(Nc1nc2c(s1)CCCC2)c1ccc2ccccc2c1 | 1 | 32 | 1 | 105 | nt | nt
O=C(CN1C(=O)S/C(=C\c2cccs2)C1=O)Nc1ccc(O)cc1C(=O)O | -8 | 68* | 1 | 94 | 49* | 15*
NS(=O)(=O)c1ccc(N/N=C/c2cn(-c3ccccc3)nc2-c2cccs2)cc1 | 3 | 36* | -2 | 98 | 25 | 15*
NC(=O)N/N=C/c1ccc(-c2ccc(S(=O)(=O)Nc3ncccn3)cc2)o1 | 36 | -6 | -3 | 103 | nt | nt
Cc1cc(C)n(CCNC(=O)CC2C(=O)NCCN2CC2CCCCC2)n1 (stereo unspecified) | -6 | -5 | -2 | 109 | nt | nt
O=C(CSc1nnc(-c2ccc(Cl)cc2)n1Cc1ccco1)Nc1cccc2ccccc12 | nt | 8 | nt | nt | nt | nt
CC1(C2(O)CCCCC2)NCCc2ccccc21 (stereo unspecified) | -2 | 0 | -2 | 100 | nt | nt
Cc1ccc(NS(=O)(=O)c2cc(N)ccc2Cl)c(C)c1 | 6 | 5 | 0 | 96 | nt | nt
Cc1noc(NS(=O)(=O)c2ccc(NC(=O)COc3ccc(Cl)cc3Cl)cc2)c1C | -3 | 77* | 0 | 103 | 70* | 22* | DNA CAG DR=i;dCAG TOPRO ctr=3.6*;rCAG binder-2=1.3*
O=C(NCC1CCCCC1)c1cc2ccccc2cc1O | -2 | 9 | 0 | 97 | nt | nt
COC(=O)[C@H](CC(C)C)N(Cc1cn(Cc2ccc(C)cc2)nn1)S(=O)(=O)c1ccc(F)cc1Br | nt | 0 | nt | nt | nt | nt
Cc1cccc(NC(=O)CN(CCc2ccccc2)S(C)(=O)=O)c1 | -1 | 2 | -1 | 107 | nt | nt
Cc1nc2c(C(=O)NCCc3ccccc3)c[nH]n2c(=O)c1Cl | 0 | 64* | -1 | 102 | 54* | 13*
Cc1ccc(S(=O)(=O)Nc2cc(-c3ccc(Cl)cc3)nn2C)cc1 | -1 | 48* | -1 | 90 | 48* | 11*
CCCCCCCC/C=C\CCCCCCCC(=O)NCCc1ccc(O)c(O)c1 | 6 | 47* | -2 | 92 | 21 | 7.2*
COc1ccc([C@@H]2CC=C(C(=O)O)[C@H](c3ccc(C)cc3)N2S(=O)(=O)c2ccc(C)cc2)cc1OC | -10 | 40* | -2 | 102 | 36* | 7.8*
CC1OC(Oc2ccc3ccc(=O)oc3c2-c2c(O)ccc3cc(Oc4ccc5ccc(=O)oc5c4)c(=O)oc23)C(O)C(O)C1O (stereo unspecified) | 7 | 38* | -3 | 91 | 24 | 8.7*
NC(=O)c1ccc[n+]([C@H]2O[C@@H](COP(=O)([O-])OP(=O)(O)OC[C@H]3O[C@@H](n4cnc5c(N)ncnc54)[C@H](O)[C@@H]3O)[C@H](O)[C@@H]2O)c1 | -3 | nt | nt | 99 | nt | nt
